Among all 68,000 compounds or so, about 2,700 (4%) showed an effect of 50% or more. The sample as a whole holds a higher share of strong results than the screen did.
Tested on: Plasmodium berghei
Assay: Screen against P. berghei liver stage (PbLuc), transformed with Luciferase, at 2uM
Format: functional, HepG2
Settings: tested at 2 uM

Going from `COc1cccc(OC)c1C(C(=O)O)N(C)Cc1c(C)n[nH]c1C` (stereo not drawn) to `CCc1nn(C)c2[nH]nc(NC(=O)c3cccnc3OC)c12`, the INHIBITION falls from 17.2% to -3.4%.

Compared with `CCN1CCC2(CC1)CC(NCc1cccs1)c1ccccc1O2` (stereo not drawn), `O=C(Nc1ccccc1)C1CN(Cc2nccs2)CC12CCOCC2` (stereo not drawn) is higher in INHIBITION: -5.2% for the first, 11.9% for the second.

Compared with `COCC(=O)N1CC(=O)c2sc(Nc3ccc(F)cc3F)nc2C1`, `COCC(=O)N1CCN(C(=O)CCc2ccsc2)CC1` is higher in INHIBITION: -0.83% for the first, 67.28% for the second.

First: Cc1noc(C(C)Nc2ccc3c(c2)CCC3)n1 (stereo not drawn)
Second: Cc1noc([C@H]2COC[C@H]3CN(C(=O)Cc4ccccc4F)C[C@H]32)n1
The INHIBITION of the first is lower: -46.99% for the first, 15.89% for the second.

First: CN1CCc2c(C#N)c(NCCc3ccccc3)n3cnnc3c2C1
Second: NC(=O)c1ccc2c(c1)nc1n2CCN(Cc2cccnc2)C1
The INHIBITION of the first is lower: -30.35% for the first, 8.41% for the second.

First: Cc1ccc(NS(=O)(=O)c2c[nH]c3ncccc23)nc1
Second: O=S(=O)(c1ccc(F)cc1)n1cc(Cl)cn1
The INHIBITION of the first is lower: -27.36% for the first, -0.9% for the second.

Compared with `Cc1csc(NC(=O)c2cnc(C3CCCN3)cn2)n1` (stereo not drawn), `CCOCC1c2c(ncn2C)CCN1C(=O)c1cnc(C)cn1` (stereo not drawn) is lower in INHIBITION: 14.47% for the first, -6.19% for the second.

Compared with `CCCn1nc2c(cc1=O)CN(Cc1ncc(C(C)(C)C)o1)CC2`, `CCOCCN1CCN(Cc2coc(-c3cccc(F)c3)n2)CC1` is higher in INHIBITION: 27.85% for the first, 62.13% for the second.

Compared with `C1=CCN(c2nc(CC3CC3)nc3c2CCN(C2CCOCC2)CC3)C1`, `c1ccc(CN2CCOCC3(CCN(C4CCOCC4)C3)C2)cc1` (stereo not drawn) is higher in INHIBITION: -59.35% for the first, -28.17% for the second.

First: O=C(c1cc(-c2ccc(O)cc2)n[nH]1)N1CCCC1c1cccnc1 (stereo not drawn)
Second: Cc1cnn(CC2CCCN2Cc2coc(-c3ccc(F)cc3)n2)c1 (stereo not drawn)
The INHIBITION of the first is higher: 35.01% for the first, 7.8% for the second.

Compared with `COCC(=O)N1CC[C@]2(O)CCN(C(=O)CCc3ccsc3)C[C@@H]2C1`, `COc1cc(C)nc(N2CCN(C(=O)CCc3ccsc3)CC2)n1` is higher in INHIBITION: -11.68% for the first, 1.77% for the second.

First: C[C@H]1CN(C(=O)c2cccc(F)c2Cl)CCN1S(C)(=O)=O
Second: Cc1ccc(CN2CC[C@H]3[C@H]2CCN3S(C)(=O)=O)s1
The INHIBITION of the first is lower: -33.29% for the first, -25.95% for the second.

Going from `CSc1nccc(N2CCC(NCc3ccc4c(c3)OCO4)CC2)n1` to `Cc1cc(C)n(CC(C)NC2CCN(Cc3cccc(O)c3)CC2)n1` (stereo not drawn), the INHIBITION falls from 46.95% to 32.71%.

Compared with `CCc1[nH]c2c(CNC(=O)C3CNC(=O)C3)cc(C)cc2c1C` (stereo not drawn), `CCc1[nH]c2c(CNC(=O)C3CCC(=O)NC3)cc(C)cc2c1C` (stereo not drawn) is lower in INHIBITION: 53.05% for the first, 11.37% for the second.

Compared with `CCc1[nH]c2c(CNC(=O)C3CCS(=O)(=O)CC3)cc(C)cc2c1C`, `Cc1ccc(C(=O)N(Cc2ccccc2F)C2CC2)c(=O)[nH]1` is lower in INHIBITION: 13.65% for the first, -2.23% for the second.

Compared with `CCC(CO)N(Cc1ccco1)C(=O)c1ccccc1NC` (stereo not drawn), `Cc1ccc(C(=O)N(C)CCOc2ccccc2F)c(=O)[nH]1` is higher in INHIBITION: 4.57% for the first, 54.62% for the second.

Compared with `CCOCC(O)CN1CCN(C(=O)c2ccncc2)CC1` (stereo not drawn), `CCOCC(O)CN1CCN(C(=O)c2ccc(OC)cc2)CC1` (stereo not drawn) is lower in INHIBITION: 69.01% for the first, 2.8% for the second.

Compared with `CCOCC(O)CN1CCN(C(=O)c2cc(F)cc(F)c2)CC1` (stereo not drawn), `CCN1CCN(Cc2coc(-c3cccc(F)c3)n2)CC1` is higher in INHIBITION: -41.07% for the first, 23.92% for the second.

First: COc1ccc(-c2cc3nc([C@H](C)NC(=O)C4CC4)nn3cn2)cc1
Second: COc1ccc(SC(C)C(=O)N2CCC(NC(=O)C3CC3)CC2)cc1 (stereo not drawn)
The INHIBITION of the first is lower: 20.72% for the first, 61.74% for the second.

First: CCn1cc(CN2C[C@@H]3CC[C@H]2CN(C(=O)c2ccncc2)C3)cn1
Second: O=C(c1cccn1Cc1cccs1)N1CCN(C2CC2)CC1
The INHIBITION of the first is lower: -23.16% for the first, -14.3% for the second.

Going from `CCc1nn(C)c2[nH]nc(NC(=O)c3cccnc3NC(C)C)c12` to `CCc1nn(C)c2[nH]nc(NC(=O)c3cccnc3OCC(C)C)c12`, the INHIBITION falls from 54.87% to 5.94%.

First: Cc1cccc2c1NC1(CCCC1)NC2=O
Second: CC1(C)CNC(=O)CN(C(=O)Cc2ccccc2)C1
The INHIBITION of the first is lower: 19.81% for the first, 30.56% for the second.

First: COc1cccc(OC2CN(C(=O)c3ccnc(OC)c3)C2)c1
Second: COc1cc(C(=O)N2CC(Oc3ccccc3Cl)C2)ccn1
The INHIBITION of the first is lower: 6.85% for the first, 14.88% for the second.

First: CCc1ccccc1OC1CN(C(=O)c2ccnc(OC)c2)C1
Second: COc1ccc(CCC(C)Nc2cccc(SC)c2)cc1 (stereo not drawn)
The INHIBITION of the first is higher: 72.94% for the first, 2.5% for the second.

Going from `NC(=O)C1CCN(C(=O)c2cccn2Cc2cccs2)CC1` to `CNC(=O)C1CCN(C(=O)c2cccn2Cc2cccs2)CC1`, the INHIBITION rises from 3.97% to 56.67%.

First: O=C(c1cccn1Cc1cccs1)N1CCC(C(=O)N2CCCC2)CC1
Second: O=C(c1cccn1Cc1cccs1)N1CCN(C(=O)C2CC2)CC1
The INHIBITION of the first is higher: 17.42% for the first, -72.53% for the second.

First: O=C(c1cccn1Cc1cccs1)N1CCSCC1
Second: O=C(c1cnccn1)N1CCOC2(CCN(Cc3ccsc3)CC2)C1
The INHIBITION of the first is higher: 69.49% for the first, -3.36% for the second.

Compared with `Cn1cc(C2COC3(CCN(C(=O)Cn4cccn4)CC3)C2)cn1` (stereo not drawn), `Cc1noc([C@H]2COC[C@H]3CN(C(=O)Cc4ccc(F)cc4)C[C@H]32)n1` is lower in INHIBITION: 12.36% for the first, 11.08% for the second.

First: CCOCC1CN(CC2CC2)Cc2nn(C)cc21 (stereo not drawn)
Second: CCOCC(=O)N1C[C@@H]2COC[C@H](c3nc(C)no3)[C@@H]2C1
The INHIBITION of the first is lower: 4.99% for the first, 64.16% for the second.

First: O=C(CCC1CCCC1)NCCn1nc(C2CCNC2)c2nccnc21 (stereo not drawn)
Second: CC(Cn1cncn1)NC1CCN(Cc2cccc(O)c2)CC1 (stereo not drawn)
The INHIBITION of the first is higher: 26.52% for the first, -6.77% for the second.

Going from `OCCN1CCN(Cc2coc(-c3cccc(F)c3)n2)CC1` to `CC(CN1CCOCC1)NC1CCN(Cc2cccc(O)c2)CC1` (stereo not drawn), the INHIBITION rises from 45.83% to 58.12%.

First: CC(C)c1ccc(C(CN)N2CCc3sccc3C2)cc1 (stereo not drawn)
Second: COc1ccc(SC(C)C(=O)N2CCC(C(N)=O)CC2)cc1 (stereo not drawn)
The INHIBITION of the first is higher: 11.74% for the first, -12.36% for the second.

First: CN(Cc1ccco1)[C@@H]1CN(Cc2ccoc2)C[C@@H]2CCCO[C@@H]21
Second: COc1ccc(SC(C)C(=O)N2CCC(O)CC2)cc1 (stereo not drawn)
The INHIBITION of the first is lower: -11.13% for the first, -0.39% for the second.

First: Cc1ccc(C(=O)N(C)Cc2cscn2)c(=O)[nH]1
Second: Cc1cc(-c2cnc(N3CCSCC3)nc2-c2ccc(C)s2)on1
The INHIBITION of the first is higher: 44.39% for the first, -48.18% for the second.

From ChEMBL document CHEMBL4513216, “Probing the Open Global Health Chemical Diversity Library for Multistage-Active Starting Points for Next-Generation Antimalarials” (ACS Infect Dis, 2020)
